The list is not random: actives were taken first. Their share in the collection is about 21%.
ClpP mod: qHTS Assay for Activators of ClpP. ATP-dependent Clp protease proteolytic subunit (Bacillus subtilis (strain 168)), P80244. purified B. subtilis ClpP, FRET peptide cleavage, 20 min. Potency, µM (highest dose often 57.5 µM). actives 1.9% (n = 340,000). AID 651965, 2013; active = well fitted falling curve with a large enough effect; inconclusive = small, poorly fitted or top-dose-only effect; inactive = no such curve, though single readings can be large or run the other way; also: the source files actives as falling curves though it sought activators and does not explain the sign; nearly all actives have a fitted effect of over 65% in size
Target sequence (P80244 whole entry, looked up): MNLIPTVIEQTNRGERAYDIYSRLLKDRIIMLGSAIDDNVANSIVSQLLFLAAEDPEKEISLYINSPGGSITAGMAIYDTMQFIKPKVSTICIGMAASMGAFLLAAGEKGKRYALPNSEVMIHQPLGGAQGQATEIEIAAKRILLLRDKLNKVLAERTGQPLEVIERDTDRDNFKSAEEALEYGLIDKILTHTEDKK
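Buffer: 100 mM Tris/HCl pH8, 100 mM KCl, 0.05% low protease BSA, 2.5% glycerol, 0.01% Tween-20. ClpP 10 microg/mL final; 20 min RT; delta FRET normalized to ADEP and DMSO controls.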
D3 antag: antagonists of human D3 dopamine receptor. P35462. D3R cells, DiscoveRx beta-arrestin luminescence, antagonist mode; stronger effect = lower value. max response, negative = inhibition, %. actives 2.5% (n = 360,000); in the data active = max response below about -50%; inconclusive = no clear call, values can overlap the other calls
Target sequence (P35462 whole entry, looked up): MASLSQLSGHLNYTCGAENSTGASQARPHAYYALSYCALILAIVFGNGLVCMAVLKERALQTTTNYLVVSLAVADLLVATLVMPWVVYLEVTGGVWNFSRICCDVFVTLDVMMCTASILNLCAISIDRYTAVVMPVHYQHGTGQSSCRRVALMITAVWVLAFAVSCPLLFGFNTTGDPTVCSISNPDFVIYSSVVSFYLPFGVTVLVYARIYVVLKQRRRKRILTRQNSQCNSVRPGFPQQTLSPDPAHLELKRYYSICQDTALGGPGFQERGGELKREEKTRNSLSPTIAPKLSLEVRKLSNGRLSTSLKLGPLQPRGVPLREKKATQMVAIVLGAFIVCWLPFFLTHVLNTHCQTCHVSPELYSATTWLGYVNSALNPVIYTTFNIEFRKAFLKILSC
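Cells expressing the human receptor were seeded at 1500 cells/well, incubated overnight at 37 degrees C in 5% CO2, then exposed to library compounds with dopamine controls for 90 minutes at 37 degrees C before luminescent detection.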
TDP1 cell CPT: growth inhibition of DT40 Tdp1-/-;hTDP1 cells with camptothecin (screen for TDP1 inhibitors); chicken DT40 Tdp1-/-;hTDP1 cells + 20 nM CPT, ATP luminescence, 48 h; Potency, µM (doses to about 46.2 µM), usual class: inhibitors; actives 12% (n = 420,000); also: nearly all actives have a fitted effect of over 55% in size
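Chicken DT40 Tdp1-/- cells complemented with human TDP1, 400 cells/well, exposed to compounds plus 20 nM camptothecin for at least 48 h at 37 C; viability read as ATP content by CellTiter-Glo luminescence.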
IL1B secr inh: inhibitors of inflammasome signaling (IL-1 beta secretion); THP-1 LPS/ATP IL-1B secretion, AlphaLISA, 16 h; stronger effect = lower value; activity change, % at 57.5 µM; actives 4.7% (n = 360,000); in the data active = activity change below about -50%; inconclusive = mostly about -30% to -49%
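THP-1 cells pretreated 1 hr with compounds (up to 57.5 uM final), then stimulated with LPS (250 ng/mL final) plus ATP (1.25 mM final); secreted IL-1B measured by AlphaLISA after 16 hr, decreased signal indicating inhibition.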
DT40 TDP1 no CPT: qHTS for Inhibitors of human tyrosyl-DNA phosphodiesterase 1 (TDP1): qHTS in cells in absence of CPT; DT40 Tdp1-/- hTDP1 cells, no CPT, ATP luminescence, 48 h; actives 15% (n = 420,000); Potency, µM (top dose mostly 46.2 µM), most hits filed as inhibitors; AID 686978, 2013; also: nearly all actives have a fitted effect of over 55% in size
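Cells were dispensed at 400 per well, compounds added by pin tool, plates incubated ≥48 hr at 37 °C, then CellTiter-Glo added for 30 min at room temperature before luminescence reading. Line: DT40 Tdp1-/- complemented with hTDP1; camptothecin omitted.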
DRD3 agonist: D3 dopamine receptor (human) agonism | actives 0.58% (n = 410,000) | D3R DiscoveRx beta-arrestin cells, luminescence, 90 min | max activation, % | AID 652048; in the data active = max activation above about 30%
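Cells at 1500/well, incubated overnight, then treated with pinned compounds (dopamine as control) for 90 min at 37 degrees C. DiscoveRx reagent added for 30 - 60 minutes at room temperature; luminescence read.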
A number is an active result; . = inactive; ? = inconclusive; / = no result given. Unless noted, calls follow the shape of the dose curve; as a rule, active = well fitted inhibition curve with a large enough effect; inconclusive = small, poorly fitted or top-dose-only effect; inactive = flat fitted curve, though single readings scatter.

SMILES | ClpP mod | D3 antag | TDP1 cell CPT | IL1B secr inh | DT40 TDP1 no CPT | DRD3 agonist
Cc1cccc(N2CCN(C(=O)Cn3ncc4c3-c3ccccc3OC4)CC2)c1C | . | / | 18µM | / | 16µM | .
COC(=O)c1sc2ccccc2c1S(=O)(=O)N1CCN(c2ccc(C(C)=O)cc2)CC1 | . | / | 16µM | / | ? | .
CCOC(=O)C1(CCCc2ccccc2)CCN(C(=O)C2=C(C)OCCO2)CC1 | / | . | ? | -80 | 21µM | .
CCOc1cc(N2CCOCC2)c(OCC)cc1NC(=O)COC(=O)c1ccc(Cl)cc1N | . | . | 5.8µM | . | ? | .
CCOc1ccccc1C(=O)Nc1cccc(-c2ccc3nncn3n2)c1 | / | . | 23.1µM | . | 23.1µM | .
Cc1cc(C(F)F)n2nc(C(=O)Nc3cccc(Cl)c3C)nc2n1 | . | / | . | / | . | .
CN(C(=O)COC(=O)CCC(=O)c1ccc(Cl)cc1)c1c(N)n(Cc2ccccc2)c(=O)[nH]c1=O | . | . | . | . | 18µM | .
Cn1c(=N)n(CC(=O)c2ccc(F)cc2)c2ccccc21 | . | . | 16.4µM | . | 13µM | .
COc1ccc(C(=O)NCCCOC(C)C)cc1OC1CCN(C(C)=O)CC1 | . | . | . | . | . | .
O=C(c1ccccc1Cc1ccccc1)N1CCN(S(=O)(=O)c2ccccc2[N+](=O)[O-])CC1 | . | . | ? | . | ? | .
CN=C1NN=C(c2cc(C)n(-c3c(C)n(C)n(-c4ccccc4)c3=O)c2C)CS1 | / | . | . | . | . | .
N#CCCOC1(C#CCN2CCCC2)CCCCC1 | . | -88.2 | . | . | ? | .
C[N+](C)(CCCCCC[N+](C)(C)CCCN1C(=O)c2ccccc2C1=O)CCCN1C(=O)c2ccccc2C1=O | / | / | . | / | . | /
COC(=O)c1ccccc1NC(=O)Cn1c(=O)n(CCC(=O)NCc2ccc3c(c2)OCO3)c(=O)c2ccccc21 | . | / | ? | / | ? | .
COc1ccc(C)cc1-n1nnnc1SCC(=O)NC1CC1 | . | . | . | . | . | .
CSc1nc(-c2ccccc2)c(-c2ccccc2)[nH]1 | 16µM | ? | . | . | ? | .
S=c1[nH]c2ccc3ccccc3c2[nH]1 | / | . | . | . | . | .
O=C(CN1CCN(c2ccccn2)CC1)Nc1ccc(OC(F)(F)F)cc1 | / | . | . | . | 23µM | .
CN(C(=O)c1cc(COc2ccc(F)cc2Cl)on1)C1CCOC1 (configuration not stated) | . | . | ? | . | ? | .
CCCc1cc(C(=O)Nc2cccc(Cl)c2)no1 | . | ? | . | . | . | .
COC(=O)N/N=C/c1cn(Cc2ccccc2F)c2ccccc12 | ? | . | . | -75 | ? | .
Nc1ccc2oc(-c3ccc4nc[nH]c4c3)nc2c1 | ? | . | 21µM | . | 10µM | .
CC(C)(C)NC(=O)NCC1CCCC1NC(=O)NC(C)(C)C (configuration not stated) | . | . | . | . | . | .
O=C(CCn1c2c(c3ccccc31)CCCC2)NNC(=O)c1ccc([N+](=O)[O-])cc1 | . | . | 20.6µM | . | 11.6µM | .
COC(=O)/C(=C1\OC(=O)C(c2ccccc2)C1=O)c1ccccc1 (configuration not stated) | / | / | . | / | . | /
SMILES | ClpP mod | D3 antag | TDP1 cell CPT | IL1B secr inh | DT40 TDP1 no CPT | DRD3 agonist
COc1ccc(CNC(=O)CCc2cn(C)c3ccccc23)cc1 | ? | / | . | / | . | .
COc1ccc(-c2c[n+]3c4n2CCCCC4=C(c2ccccc2)C3)cc1 | . | ? | 3.26µM | ? | 5.17µM | .
Cc1c(C(=O)NCCCN2CCOCC2)sc2ncnc(N3CCN(c4ccccc4)CC3)c12 | . | . | 16.4µM | ? | 20.6µM | .
O=C(c1ccco1)N1CCN(c2ccc(Cl)c(Cl)c2)CC1 | . | . | 21µM | ? | 15µM | .
C[C@@H]1CC[C@@]2(O[C@@H](CCO)C[C@@H](O)[C@@H]2O)O1 | . | . | . | . | . | .
O=C(c1ccc(S(=O)(=O)c2ccc(Cl)cc2)cc1)N1CCOCC1 | / | . | . | . | ? | .
CCOCc1c(C(=O)Nc2ccc3nc(N4CCOCC4)sc3c2)oc2ccccc12 | . | . | 20.6µM | . | ? | .
CCOc1ccc(-c2nc(CSCC(=O)NC3CC3)c(C)o2)cc1 | . | . | ? | . | ? | .
COc1ccc(CNCCNC(=O)c2nonc2N)cc1OC | . | . | . | . | . | .
CC(=O)NC1(NC(C)=O)CCN(C)CC1 | / | . | . | . | . | .
COc1ccccc1/C=C/C=N/n1c(C2CCCCC2)n[nH]c1=S | . | ? | ? | . | 16µM | .
COC(=O)CCn1cnc2onc(-c3cc(F)cc(F)c3)c2c1=O | . | / | . | / | . | .
c1ccc(-c2nc3ccccc3n2C(c2ccccc2)c2nc3ccccc3[nH]2)cc1 (configuration not stated) | . | . | ? | . | ? | .
COCCCNC(=S)NNC(=O)c1ccc(S(=O)(=O)N2CCC(C)CC2)cc1 | / | . | . | . | . | .
CCOC(=O)C1(Cc2ccccc2)CCCN(Cc2ccc(OCC)c(CO)c2)C1 (configuration not stated) | / | . | ? | . | ? | .
COc1ccc(Cl)cc1N(C(=O)c1ccco1)C(C(=O)NC1CCCC1)c1ccco1 (configuration not stated) | / | . | . | . | . | .
COC(=O)c1cc([N+](=O)[O-])ccc1N1CCN(Cc2ccccc2)CC1 | . | -51.9 | ? | . | ? | .
CC1CCc2ccc(F)cc2N1S(=O)(=O)c1cccs1 (configuration not stated) | . | . | ? | . | ? | .
O=C1CSC(=S)N1N=Cc1ccc(Cl)cc1Cl | . | . | ? | . | 21µM | .
C/C(=N\NC(=O)CNC(=O)C(c1ccccc1)c1ccccc1)c1ccc(C(C)(C)C)cc1 | . | . | 16.4µM | . | 16.4µM | .
CC(=O)c1ccc(OCc2cc(C(=O)N3CCN(c4ccccc4)CC3C)no2)cc1 (configuration not stated) | . | . | ? | ? | 18µM | .
FC(F)Oc1ccc(-c2c[n+]3c(n2-c2ccccc2)CCCCC3)cc1 | . | . | 2.1µM | ? | 1.5µM | .
COc1ccc(CNS(=O)(=O)c2ccc(-c3ccc(=O)[nH]n3)s2)cc1OC | . | . | ? | . | . | .
COc1cc(-c2csc(C)n2)ccc1O | . | . | . | . | . | .
C=CCN1C(=O)/C(=N/n2cnnc2)c2ccccc21 | . | . | 5.8µM | . | 4.6µM | .
Cn1c(=O)c(C(=O)CN2CCc3ccccc32)c(N)n(Cc2ccccc2)c1=O | ? | . | 13µM | . | 18µM | .
CCC1CCCCN1C(=O)CSc1nc2c([nH]c3ccccc32)c(=O)n1C (configuration not stated) | . | . | 18µM | . | 21µM | .
CCN(CC)S(=O)(=O)c1ccc(N2CCOCC2)c(NC(=O)c2ccc3c(c2)OCCO3)c1 | . | . | 16µM | . | 21µM | .
Cc1ccc(Nc2nc3ccc(Cl)cc3n3cnnc23)cc1F | . | . | . | . | ? | .
O=C(Cc1ccc(Br)cc1)NO | . | / | ? | / | ? | /

Assay outcomes: PubChem, National Center for Advancing Translational Sciences (NCATS)
